# SMN2 splice up: increases expression of the SMN2 splice variant; HEK293 SMN2-luciferase splicing reporter, luminescence, 30-36 h; Potency, µM (doses to about 46.1 µM), without a hit: top-dose activity change, positive = activation, most hits filed as activators; 210,000 tested, 2.8% active; further: % of control where 0% means no effect; nearly all actives have a fitted effect of over 55% in size
#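 HEK293 cells carry an SMN2 […]–luciferase reporter in which exon 7 inclusion puts luciferase in frame. Cells were plated 10-12 h before compound addition, then incubated 30-36 h at 37C. ONE-Glo luminescence was read; sodium butyrate at 4.5 mM final served as control.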
# Rab9 promoter act: Rab9 promoter activation | Huh7 Rab9 promoter-luciferase reporter, luminescence, 24 h | Potency, µM (top dose mostly 9.22 µM), without a hit: at the highest dose activation, negative = inhibition, actives largely listed as activators | 320,000 tested, 2.8% active | AID 485297; further: % of control where 0% means no effect; nearly all actives have a fitted effect of over 60% in size
#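 Luciferase signal after 10 min detection reagent at ambient indicates Rab9 promoter upregulation; stably transfected Huh7 cells were treated 24 h with compound in DMSO at 37 °C, 5% CO2.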
# ELG1 genotox: genotoxicity induction in ELG1-luciferase HEK293T cells. HEK293T ELG1-luciferase reporter, luminescence, 16 h. Potency, µM (top dose mostly 46 µM), inactives show at the highest dose activity change, positive = activation, usual class: activators. 330,000 tested, 1.3% active. AID 504466; further: % of control where 0% means no effect; nearly all actives have a fitted effect of over 60% in size
#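 ELG1-luciferase HEK293T cells, 2,000/well; compound pinned in; 16 hr, 37 °C, 5% CO2; ONE-Glo, 30 min RT; luminescence on CCD imager.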
# FLuc counter: inhibits or activates purified firefly luciferase, miR-21 counter-screen | P08659 | purified FLuc, Km substrates, luminescence inhibition | Potency, µM (series often up to 57.5 µM), for inactives: at the top dose activity change, negative = inhibition, actives largely listed as inhibitors | 360,000 tested, 6.9% active;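 further: plate controls were vehicle for no effect and reference inhibitor for full effect; nearly all actives have a fitted effect of over 55% in size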
# Target sequence (P08659 whole entry, looked up): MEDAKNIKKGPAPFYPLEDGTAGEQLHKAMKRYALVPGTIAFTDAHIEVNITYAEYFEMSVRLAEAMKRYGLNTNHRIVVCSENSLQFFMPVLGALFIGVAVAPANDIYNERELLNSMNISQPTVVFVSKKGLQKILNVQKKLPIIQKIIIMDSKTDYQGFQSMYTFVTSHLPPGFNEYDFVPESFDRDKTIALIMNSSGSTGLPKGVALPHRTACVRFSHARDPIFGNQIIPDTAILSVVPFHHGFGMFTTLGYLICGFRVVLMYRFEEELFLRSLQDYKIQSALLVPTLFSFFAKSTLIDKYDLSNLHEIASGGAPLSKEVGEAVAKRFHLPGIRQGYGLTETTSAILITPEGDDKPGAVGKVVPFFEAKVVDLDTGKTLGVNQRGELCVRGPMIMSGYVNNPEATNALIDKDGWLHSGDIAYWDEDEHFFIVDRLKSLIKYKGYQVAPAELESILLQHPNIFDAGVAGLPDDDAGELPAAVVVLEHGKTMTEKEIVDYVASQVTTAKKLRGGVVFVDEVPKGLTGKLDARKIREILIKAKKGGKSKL
#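 Purified P. pyralis luciferase, 10 nM final, with Km-level 10 uM D-luciferin and 10 uM ATP in 50 mM Tris acetate pH 7.5, 10 mM Mg acetate, 0.01% Tween-20, 0.05% BSA; 6-point qHTS titration about 60 µM downward; luminescence read.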
# NPC1 prom act: NPC1 promoter activation; 320,000 tested, 2.4% active; AID 485313; Huh7 NPC1 promoter luciferase reporter, 24 h; Potency, µM (titrated, usually from 9.22 µM), without a hit: top-dose activation, most hits filed as activators; further: % of control where 0% means no effect; nearly all actives have a fitted effect of over 60% in size
#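 Huh7 reporter cells (NPC1 promoter driving luciferase) are dosed with compound for 24 h at 37 °C, 5% CO2; luciferase detection reagent is then added and luminescence measured after 10 min at ambient temperature.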
# Starred values were filed as active, the others as inactive; ? = inconclusive; . = no result given; [ ] = remark or other dose. Only some compounds are listed: those with a hit (about 7.5% of all), similar ones and a draw of the others. The call rests on the fitted dose curve; in most records, active means well fitted curve in the direction sought with a large enough effect; inconclusive means small, poorly fitted or top-dose-only effect, or another doubt; inactive means no such curve, though single readings can be large; an effect the other way counts as inactive or inconclusive. Potency means the concentration at half of the fitted maximal effect.
SMILES,SMN2 splice up,Rab9 promoter act,ELG1 genotox,FLuc counter,NPC1 prom act
O=C(COC(=O)c1cccc(F)c1)Nc1ccc2c(c1)OCCO2,.,9%,6%,1.9µM*,3%
O=C(COC(=O)CNS(=O)(=O)c1ccc(F)c(F)c1F)NC1CC1,.,-3%,2%,0%,-4%
Cc1ccc(CN2C3=NCCN3c3ccccc32)cc1,-6%,0%,-12%,3%,0%
Clc1ccc(N=c2ssnc2Cl)cc1,-34%,1%,-6%,?,3%
Clc1ccc(-c2n[nH]c3c2CCCC3)cc1,8%,6%,16%,?,-1%
COc1ccc(/C=N/Nc2cc(C)nc(N)n2)cc1,?,7%,17%,19µM*,11%
Cc1cc2ccccn2c1C(=O)c1ccc(S(=O)(=O)N(C)C)cc1,.,1%,-10%,1%,-8%
Cc1cc(C)cc(NC(=O)c2c(C)oc3nc(C)nc(N4CCCC4)c23)c1,.,.,.,15%,.
CCOc1ccc(NC(=O)CCC(=O)NNC(=O)c2ccco2)cc1,-4%,-1%,-1%,-8%,-4%
CC(C)C(=O)Nc1ccc(NC(=O)c2cc3ccccc3o2)cc1,?,3%[1.84 µM],?,?,22%
COn1c(-c2ccccc2)nc2ncccc21,.,9%,0%,-2%,-4%
O=[N+]([O-])c1cc(-c2nc(-c3ccco3)no2)ccc1NCc1ccccc1,.,.,.,15µM*,.
C=CCn1c(C)nc2ccccc2c1=O,.,-2%,1%,0%,1%
Cc1cc(C)cc(OCC(=O)Nc2cccc(-c3nc4ccccc4[nH]3)c2)c1,17%,.,.,11µM*,.
CCOC(=O)c1c(C)[nH]c(C(=O)COC(=O)CNC(=O)C2CCCCC2)c1C,?,7%,4%,3µM*,-1%
COc1ccc(N=C2S/C(=C\c3ccc(C)s3)C(=O)N2CC(C)C)cc1,0%,0%,-5%,0%,-3%
CC(Oc1ccc(Cl)cc1)C(=O)Nc1cccc(S(=O)(=O)N2CCOCC2)c1 (configuration not stated),.,-5%,-1%,1%,-2%
O=C(COC(=O)c1nc(Cl)ccc1Cl)NCc1ccc(Cl)cc1,.,2%,1%,.,-2%
CCOc1[nH]c(/N=C/c2ccco2)c(C#N)c1C#N,-17%,-1%,1%,?,2%
COc1cccc(Oc2ccc(C(F)(F)F)cc2NC(=O)c2cccc(F)c2)c1,-16%,-2%,0%,3%,-4%
CC1CCc2sc(-c3n[nH]c(=S)o3)cc2C1 (configuration not stated),10µM*,?,?,6.7µM*,?
COc1ccc(-n2ncc3c(N4CCC(C)CC4)ncnc32)cc1,.,0.1µM*,0.26µM*,0.54µM*,0.11µM*
COc1ccc(/C=N/NC(=O)c2ccc(NC(=O)c3cccc([N+](=O)[O-])c3)cc2)c(OC)c1,3%,8%,-3%,-8%,2%
Nc1c(Cl)ncnc1N/N=C/c1cccc(O)c1,.,-3%,2%,17µM*,5%
CCn1c(SC)nnc1-c1c[nH]c2ccccc12,-43%,0%,26%,?,12%
COc1ccc(-c2cn3cc(C)ccc3n2)cc1OC,4µM*,0.63µM*,1µM*,0.85µM*,1µM*
Cc1ccc(SCc2nc3ccccc3n2CC(=O)Nc2ccccc2)cc1,6%,4%,-1%,15µM*,-3%
Cc1ccccc1-n1nc(C(=O)c2cccs2)cc(-c2nc3ccccc3[nH]2)c1=N,-29%,-4%,-11%,2%,0%
O=C1c2ccccc2C(=O)C1c1ccc(O)cc1,-10%,10%,0%,?,-3%
COc1cccc(C(=O)CSc2nccn2C)c1,.,2.5µM*,?,17µM*,1.6µM*
